Screening results from PubChem.
HT1080 IDH1KD tx = kills HT-1080 cells with IDH1 knockdown; Potency, µM (titrated, usually from 46.1 µM), for the others: at the highest dose activity, negative = toxicity, actives largely listed as cytotoxic; 2% of 360,000 active; HT-1080 IDH1 knockdown viability, ATP luminescence, 48 h; AID 686971;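 also: potency is read from the fitted curve at half-maximal effect; 0% = DMSO wells and -100% = cell-free medium wells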
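After a 2 h attachment period, IDH1KD HT-1080 cells took pin-transferred compound for 48 h at 37 °C; ATP-based luminescence after 10 min room-temperature reagent incubation reported viability.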
uPA surface inh = blocks generation of uPA at the cell surface | cell surface uPA generation assay, qHTS | Potency, µM (doses to about 38.3 µM), for the others: top-dose activity change, negative = inhibition, actives largely listed as inhibitors | 0.31% of 330,000 active | AID 540303; active = well fitted inhibition curve with a large enough effect; inconclusive = small, poorly fitted or top-dose-only effect; inactive = no such curve, though single readings can be large or run the other way; tested in mouse RAW 264.7 cells; also: potency is read from the fitted curve at half-maximal effect; nearly all actives have a fitted effect of over 55% in size
TDP1 cell CPT = DT40-hTDP1 cell growth loss with CPT | chicken DT40 Tdp1-/-;hTDP1 cells + 20 nM CPT, ATP luminescence, 48 h | Potency, µM (titrated, usually from 46.2 µM), without a hit: at the top dose activity change, negative = growth inhibition, hits mostly inhibitors | 12% of 420,000 active; also: potency is read from the fitted curve at half-maximal effect; nearly all actives have a fitted effect of over 55% in size
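Chicken DT40 Tdp1-/- cells complemented with human TDP1, 400 cells/well, exposed to compounds plus 20 nM camptothecin for at least 48 h at 37 C; viability read as ATP content by CellTiter-Glo luminescence.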
HT1080NT lethal = kills 2HG-producing HT-1080-NT fibrosarcoma cells; Potency, µM (top dose mostly 46.1 µM), for the others: at the top dose activity, negative = less viability, hits mostly cytotoxic; AID 686970; 1.6% of 360,000 active; HT-1080-NT fibrosarcoma viability, CellTiter-Glo ATP luminescence, 48 h;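 also: NT is the 2HG producing partner of a matched IDH1 knockdown line; potency is read from the fitted curve at half-maximal effect; 0% = DMSO-treated cells and -100% = media-only wells without cells; nearly all actives have a fitted effect of over 55% in size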
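Fibrosarcoma NT cells, 750 per well in 5% FBS RPMI, were exposed to compound for 48 hours. Viability: CellTiter-Glo luminescence.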
IL1B secr inh = inflammasome signaling inhibition, IL-1 beta readout | THP-1 LPS/ATP IL-1B secretion, AlphaLISA, 16 h; hits give low values | 4.7% of 360,000 active | activity change, % at 57.5 µM | AID 743279; in the data active = activity change below about -50%; inconclusive = mostly about -30% to -49%
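THP-1 cells pretreated 1 hr with compounds (up to 57.5 uM final), then stimulated with LPS (250 ng/mL final) plus ATP (1.25 mM final); secreted IL-1B measured by AlphaLISA after 16 hr, decreased signal indicating inhibition.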
DT40 TDP1 no CPT = qHTS for Inhibitors of human tyrosyl-DNA phosphodiesterase 1 (TDP1): qHTS in cells in absence of CPT; Potency, µM (series often up to 46.2 µM), for the others: at the top dose activity change, negative = growth inhibition, actives largely listed as inhibitors; DT40 Tdp1-/- hTDP1 cells, no CPT, ATP luminescence, 48 h; 15% of 420,000 active; also: potency is read from the fitted curve at half-maximal effect; nearly all actives have a fitted effect of over 55% in size
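No-CPT arm: Tdp1-/-;hTDP1 DT40 cells (400/well) plus compounds, incubated ≥48 hr at 37 °C. Readout CellTiter-Glo luminescence.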
* = called active by the depositor; i = inactive; ? = inconclusive; . = no result shown. Only some compounds are listed: those with a hit (about 19% of all), similar ones and a draw of the others. Unless noted, calls follow the shape of the dose curve; as a rule, active = well fitted curve in the direction sought with a large enough effect; inconclusive = small, poorly fitted or top-dose-only effect, or another doubt; inactive = no such curve, though single readings can be large; an effect the other way counts as inactive or inconclusive. Unless noted, % is scaled to controls: 0 for no effect and ±100 for the full control effect.

SMILES	HT1080 IDH1KD tx	uPA surface inh	TDP1 cell CPT	HT1080NT lethal	IL1B secr inh	DT40 TDP1 no CPT
CC(C)(C)c1ccc(OCC(=O)N(Cc2ccco2)Cc2ccccc2F)cc1	.	.	?	.	.	21µM*
COc1ccc(/C=C2\SC(=O)N(CCC(=O)N3CCCCC3CCO)C2=O)cc1 (stereo not given)	13%	-4%	?	8%	-17	21µM*
CC(C)CC(=O)NCc1nc2cccnc2n1Cc1ccccc1	.	.	2%	.	.	-17%
Cc1ccc(C)c(N(CC(=O)NC2CCCCC2)C(=O)c2snc(C(N)=O)c2N)c1	7%	1%	?	14%	33	9%
COc1ccc(-c2csc(NC(C)c3nc4cc(C(F)(F)F)ccc4n3CCOCCO)n2)cc1 (stereo not given)	?	-13%	16µM*	-24%	?	18µM*
CC(C)C(NC(=O)c1ccc(C(C)(C)C)cc1)C(=O)NCC(c1ccccc1)N(C)C (stereo not given)	-4%	2%	?	24%	-18	21µM*
CCc1ccc(OC(=O)CSc2nnc(-c3ccc4c(c3)OCO4)o2)cc1	.	.	-1%	.	.	-6%
O=C(Nc1ccc2c(c1)OCO2)c1cc(-c2ccncc2)nc2ccccc12	18µM*	-8%	?	18µM*	6	15µM*
O=c1[nH]c(C2CCN(S(=O)(=O)c3ccc(C(F)(F)F)cc3)CC2)nc2c1nnn2Cc1cccc(F)c1	?	-8%	?	?	?	?
CN1OC[C@@H]2CN[C@H](c3ccc(-c4cccc(F)c4)cc3)C[C@@H]21	-5%	.	?	-7%	-24	?
COc1ccc(-c2cc(C(F)F)n3ncc(C(=O)Nc4cc(OC)ccc4OC)c3n2)cc1	.	.	-23%	.	.	?
Cc1ccc(NC(=O)CSc2ncn[nH]2)cc1C	.	.	14%	.	.	-1%
NC(=O)c1ccc(NC(=O)CN2C(=O)NC(c3ccccc3)(c3ccccc3)C2=O)cc1	0%	7%	4%	8%	-5	-1%
Cc1cccc(-c2cc(C(=O)Nc3c(C)n(C)n(-c4ccccc4)c3=O)c3ccccc3n2)c1	4%	-2%	26µM*	-15%	-5	15µM*
COc1ccc(Nc2ncnc3sc4c(c23)CCCC4)cc1	.	.	3.3µM*	.	.	0.029µM*
COC(=O)c1ccccc1NC(=O)c1c(C)oc2ncn(C)c(=O)c12	.	.	1%	.	.	-18%
Cc1ccc(Cl)cc1-c1cc(C(=O)NCc2cccc(Cl)c2)[nH]n1	?	.	18µM*	?	-51*	?
O=C1c2ccccc2S(=O)(=O)N1CCS(=O)(=O)c1ccc(F)cc1	-9%	-6%	15%	-2%	-76*	-8%
CC(C)(C)c1ccc(NC(=O)c2cc(C3CCCN(C(=O)CCc4ccccc4)C3)on2)cc1 (stereo not given)	-28%	.	8.2µM*	-7%	0	12µM*
CN(C)c1ccc(/C=C/C(=O)c2ccc3c(c2)OCO3)cc1	-14%	-4%	23µM*	?	-92*	16µM*
COc1ccc(C(=O)NCc2c(C)nn(Cc3ccccc3)c2C)cc1S(=O)(=O)N1CCOCC1	?	10µM*	10µM*	?	-10	?
O=C(Nc1cccnc1)Nc1ccccc1Cl	-2%	.	?	11%	10	-8%
Cc1sc(=NC(=O)c2ccco2)n(C)c1-c1ccc(F)cc1	1%	-10%	?	15%	?	16µM*
CC(C)CCNC(=O)c1ccc2c(c1)N(Cc1cccc(Cl)c1)C(=O)c1ccccc1S2	.	.	?	.	.	21µM*
Cc1ccccc1Cn1c(=O)n(-c2ccc(Cl)cc2)c(=O)c2c3c(sc21)CCCC3	.	.	-1%	.	.	-9%
SMILES	HT1080 IDH1KD tx	uPA surface inh	TDP1 cell CPT	HT1080NT lethal	IL1B secr inh	DT40 TDP1 no CPT
Cc1noc(C)c1S(=O)(=O)Nc1ccccc1N1CCOCC1	0%	-3%	1%	2%	22	-17%
COc1cc2c(cc1OC)C(C)N(C(=O)CCc1c[nH]c3ccccc13)CC2 (stereo not given)	?	-10%	?	?	21	?
Cc1ccc(NC(=O)Nc2nnc(SCC(=O)N(C(C)C)C(C)C)s2)cc1	.	.	18µM*	.	.	16µM*
Cc1cccc(C)c1NC(=O)Cn1nnc(C(=O)Nc2c(C)cccc2C)c1N	.	.	4%	.	.	-15%
COC(=O)Nc1ccc2c(c1)N(C(=O)CCCl)c1ccccc1S2	?	-10%	-9%	-15%	-96*	-30%
COC(=O)c1cc(NS(=O)(=O)c2ccc(OC)c(OC)c2)ccc1Cl	-5%	-2%	-29%	-5%	25	?
CCOc1ccccc1NC(=O)c1nc(S(=O)(=O)Cc2ccccc2F)ncc1Cl	.	.	0.56µM*	.	.	?
CCCOc1ccc(C(=O)NC(=S)N2CCN(c3cc4c(cc3F)c(=O)c(C(=O)O)cn4CC)CC2)cc1	-9%	-1%	16µM*	0%	18	15µM*
COc1ccc(O)c(CN2CC3CCC(CC3)C2)c1	7%	2%	23µM*	8%	-9	?
O=C(COCc1cc(-c2ccc3c(c2)OCO3)on1)Nc1cccnc1	5.8µM*	2%	?	6.5µM*	-4	?
CCCCn1c(N)c(N(CC(C)C)C(=O)CSCc2ccc(Cl)c(Cl)c2)c(=O)[nH]c1=O	-12%	0%	-8%	-13%	-56*	-14%
CCn1cc2nc(SCc3ccccc3Cl)n(Cc3ccc(OC)cc3)c(=O)c2n1	.	.	26µM*	.	.	15µM*
Cn1cnc([N+](=O)[O-])c1NCc1ccccc1	9%	2%	3%	18%	10	-3%
CC(C)c1ccc(S(=O)(=O)NC2CCS(=O)(=O)C2)cc1 (stereo not given)	1%	-3%	-11%	-6%	12	?
COc1ccc(/C=C/c2cc(=O)c3cc(Cl)ccc3o2)cc1	8%	-5%	?	2%	-10	21µM*
COc1ccc(-c2c(C)c3ccc(O)c(CN4CCCC(C)C4)c3oc2=O)cc1OC (stereo not given)	.	.	-17%	.	.	-23%
CCN(CC)CCN(C(=O)CCOc1ccccc1)c1nc2c(F)cc(F)cc2s1	-2%	-4%	?	2%	?	18µM*
